Compounds with a hit are over-represented: about 8% of the library has one in this group of screens.
FBPA coupling cs: qHTS Assay for Inhibitors of Fructose-1,6-bisphosphate Aldolase from Giardia Lamblia: Coupling assay counterscreen; coupling enzyme system counterscreen, AmpLite Red fluorescence; activity change, negative = inhibition, % at 58.2 µM, hits read low; 290,000 compounds, 0.67% hits; in the data active = activity change below about -30%
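Counterscreen lacking aldolase: glyceraldehyde-3-phosphate coupling-enzyme reagent preincubated 10 min at RT with compound (at 57.5 uM final), then substrate/coupling system with AmpLite Red added; fluorescence read at 525/598 nm after 20 min RT.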
RORgamma inh: qHTS for inhibitors of ROR gamma transcriptional activity | Potency, µM (doses to about 53.6 µM), for inactives: top-dose activity change, negative = inhibition, usual class: inhibitors | 310,000 compounds, 5.4% hits | Drosophila S2 Gal4-RORgamma UAS-luciferase reporter, 20 h | Nuclear receptor ROR-gamma (Mus musculus), P51450 | AID 2551, 2010; note: potency is the fitted concentration of half-maximal effect; nearly all actives have a fitted effect of over 60% in size
Target sequence (P51450 whole entry, looked up, the tested form may be a part): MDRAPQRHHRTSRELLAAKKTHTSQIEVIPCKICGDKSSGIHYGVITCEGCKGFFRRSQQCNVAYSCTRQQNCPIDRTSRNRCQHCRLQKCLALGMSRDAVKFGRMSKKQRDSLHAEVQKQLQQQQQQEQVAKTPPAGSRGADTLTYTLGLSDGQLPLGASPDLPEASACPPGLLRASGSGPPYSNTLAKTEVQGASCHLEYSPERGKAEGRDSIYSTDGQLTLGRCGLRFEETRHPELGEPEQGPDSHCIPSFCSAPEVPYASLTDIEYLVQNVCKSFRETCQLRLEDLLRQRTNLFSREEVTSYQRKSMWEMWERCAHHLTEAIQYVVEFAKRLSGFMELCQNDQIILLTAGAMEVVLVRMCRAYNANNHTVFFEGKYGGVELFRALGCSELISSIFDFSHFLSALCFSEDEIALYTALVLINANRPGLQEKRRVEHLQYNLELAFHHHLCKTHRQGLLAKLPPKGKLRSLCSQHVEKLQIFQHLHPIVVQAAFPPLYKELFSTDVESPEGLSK
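Stably transfected Drosophila Schneider cells are the test system, with ROR gamma fused to Gal4 and luciferase under UAS control; luminescence is read after 20 hr of 700 uM copper sulfate induction at ambient temperature.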
ELG1 repair inh: qHTS screen for small molecules that inhibit ELG1-dependent DNA repair in human embryonic kidney (HEK293T) cells expressing luciferase-tagged ELG1; HEK293T ELG1-luciferase reporter, luminescence, 16 h; DNA damage induced by 5-fluorouridine; Potency, µM (highest dose often 46.1 µM), for inactives: top-dose activity change, negative = inhibition, hits mostly inhibitors; 330,000 compounds, 2.3% hits; note: potency is the fitted concentration of half-maximal effect; nearly all actives have a fitted effect of over 55% in size
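In this reporter screen, reduction of luminescence relative to DMSO vehicle indicated activity. Compounds and 5-fluorouridine were added together to 2,000 cells per well, incubated for 16 hr at 37 °C, then developed with ONE-Glo.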
Gal4-VP16 FLuc: VP16 counterscreen qHTS for inhibitors of ROR gamma transcriptional activity; 310,000 compounds, 3.5% hits; Drosophila S2 Gal4-VP16 UAS-luciferase, luminescence, 20 h; Potency, µM (highest dose often 53.6 µM), for the others: at the top dose activity, negative = inhibition, actives largely listed as inhibitors; AID 2546, 2010;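 note: Gal4-VP16 expression switched on by copper sulfate through the metallothionein promoter; potency is the fitted concentration of half-maximal effect; nearly all actives have a fitted effect of over 50% in size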
TSHR antag: Antagonists of the Thyroid Stimulating Hormone Receptor: HTS campaign; Thyrotropin receptor (Homo sapiens), P16473; TSHR-expressing cells, TSH-stimulated cAMP HTRF, 2 h; hits give low values; activity change, negative = inhibition, % at 11.5 µM; 330,000 compounds, 0.2% hits;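 active = activity change below a set negative limit, meaning inhibition stronger than a set level, cut at about -70% in these data; inconclusive = activity change between two set negative limits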
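Antagonism was scored as loss of TSH-driven cAMP in TSHR cells, stimulated with 4nM TSH (EC80) for 2 hours at 37 deg C and detected by homogeneous HTRF competition immunoassay.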
An asterisk follows results filed as active; ? = inconclusive; . = no result shown; ! = not active in a repeat; [ ] = another dose, or the depositor's remark. Unless noted, calls come from the whole dose curve; as a rule, active = well fitted curve in the direction sought with a large enough effect; inconclusive = small, poorly fitted or top-dose-only effect, or another doubt; inactive = no such curve, though single readings can be large; an effect the other way counts as inactive or inconclusive. % is set by controls: 0 for no effect and ±100 for the full control effect.

SMILES | FBPA coupling cs | RORgamma inh | ELG1 repair inh | Gal4-VP16 FLuc | TSHR antag
Cc1nc2sc3c(c2c(=O)[nH]1)CCCC3 | 1 | 38% | 7% | -8% | 25
COC(=O)c1ccccc1NC(=O)c1nc(S(=O)(=O)Cc2ccccc2)ncc1Cl | . | ? | -13% | 3.2µM* | -19
CCCCCCCC#Cc1ccccc1/C=N/S(=O)C(C)(C)C (stereo not drawn) | 1 | -15%[10 µM] | . | 1%[10 µM] | .
O=C(Nc1cccnc1N1CCOCC1)c1cc2ccccc2oc1=O | -5 | 31% | ? | -4% | 0
CCOC(=O)C1=C(C)NC(=S)N(C=O)C1c1ccccc1 (stereo not drawn) | 0 | 11µM* | -2% | ? | 26
CCN(CC)S(=O)(=O)c1ccc(N2CCOCC2)c(NC(=O)c2cc3ccccc3oc2=O)c1 | -4 | ? | 5.2µM* | -4% | -5
CC(=O)N1CCN(C(=O)c2cc(S(=O)(=O)N(C)Cc3ccccc3)ccc2Cl)CC1 | . | . | 0% | . | -3
CO[C@H]1C[C@@H]2CC[C@@H](C)[C@@](O)(O2)C(=O)C(=O)N2CCCC[C@H]2C(=O)O[C@H]([C@H](C)C[C@@H]2CC[C@@H](OC(=O)C(C)(CO)CO)[C@H](OC)C2)CC(=O)[C@H](C)/C=C(\C)[C@@H](O)[C@@H](OC)C(=O)[C@H](C)C[C@H](C)/C=C/C=C/C=C/1C | . | 4% | . | -10% | .
Cc1ccnc(SCc2cn3c(C)cccc3n2)n1 | -1 | ? | ? | 27% | -3
CN(CC(=O)Nc1cccc(F)c1)C(=O)c1cc(S(=O)(=O)N2CCN(c3ccccc3)CC2)ccc1Cl | . | . | ? | . | -22
CC(=O)NC1CC2CCCC(C1)N2S(=O)(=O)c1ccccc1 (stereo not drawn) | 3 | 4% | 15% | -7% | 2
Oc1ccc(/C=C/c2cc(O)cc(O)c2)cc1 | 3 | 2µM* | ? | 14µM*! | 9
COc1cccc(-c2cc(C(=O)Nc3ccncc3)c3ccccc3n2)c1 | -1 | 0% | -11% | -8% | -37
O=C(Nc1ccc(Oc2nnc(-c3ccccc3)c3ccccc23)cc1)c1ccccc1 | 2 | 4% | 23µM* | ? | -7
O=C(c1ccc(Cn2cc(Br)cn2)o1)N1N=C(C(F)F)CC1(O)C(F)F (stereo not drawn) | 2 | 11µM* | -22% | -18% | 12
O=[N+]([O-])c1ccc(Cl)c(/C=N/NC(=S)Nc2ccccc2)c1 | 0 | 0.35µM* | ? | 2.2µM* | 15
CCN(CC)S(=O)(=O)c1cccc(-c2nnc(SCCOc3ccc(Cl)cc3)o2)c1 | -1 | -14% | 21µM* | -1% | -36
CC(C)[C@@H](OCc1ccccc1)[C@H](C)/C=N\O[C@@H](C)c1cn([C@@H]2COC[C@@H]2O)nn1 | -1 | 14%[10 µM] | . | -2%[10 µM] | .
C=CCNC(=O)C1CCC(=O)N1S(=O)(=O)c1ccc(C)cc1 (stereo not drawn) | 4 | -21% | 3% | 0% | -8
Cc1cccc(NS(=O)(=O)c2ccc(C)c(NS(=O)(=O)c3cccs3)c2)c1 | . | . | 9% | . | -36
NS(=O)(=O)c1ccc(CCNC(=O)Cc2ccccc2[N+](=O)[O-])cc1 | 0 | 4% | -6% | 9% | -2
COC(=O)CN1C(=O)COc2ccc(S(=O)(=O)NCc3ccccc3)cc21 | 2 | -2% | ? | -3% | 4
CCN(CC)c1ncnc2sc3c(c12)CCC3 | 0 | -28% | 15µM* | 3% | -5
O=C(Nc1ccc(N2CCOCC2)c(Cl)c1)c1ccccc1F | -24 | 9% | ? | ? | -5
O=C(N/N=C/c1ccc(Br)o1)c1cc([N+](=O)[O-])cc([N+](=O)[O-])c1 | -2 | 1.6µM* | 0% | 4.5µM* | 1
SMILES | FBPA coupling cs | RORgamma inh | ELG1 repair inh | Gal4-VP16 FLuc | TSHR antag
CCOC(=O)C1=C(COC(=O)c2ccccc2[N+](=O)[O-])NC(=O)NC1C (stereo not drawn) | . | . | 18% | . | 8
COc1ccc(CCNC(=S)Nc2cc(C)ccc2C)cc1 | 3 | 21% | -18% | -2% | 7
Cn1c(=O)c2ccccc2n2c(=S)[nH]nc12 | 0 | ? | -2% | -15% | -8
COc1ccc(OC2C(=O)N(c3cc(C)ccc3C)C2c2ccc(OC)c(OC)c2)cc1 (stereo not drawn) | -4 | -7% | 18µM* | 26% | 5
COc1cccc(-c2csc(N3CCN(C(=S)Nc4ccccc4)CC3)n2)c1 | 0 | 6.3µM* | -7% | ? | -10
C(=N\Nc1ccccn1)/c1ccc2c(c1)OCCO2 | 0 | 13µM* | ? | ? | -5
Cc1csc2c(N3CCN(C(=O)Nc4ccc(Cl)c(Cl)c4)CC3)ncnc12 | -7 | ? | 18µM* | -24% | -15
CC(NC(=O)c1ccc(NC(=O)CC2SC(N3CCCC3)=NC2=O)cc1)c1ccccc1 (stereo not drawn) | . | . | 15% | . | 5
COc1ccc(S(=O)(=O)N2CCC(C(=O)Nc3cc(Cl)ccc3N3CCOCC3)CC2)cc1OC | . | . | ? | . | 3
CCCCNC(=S)NNC(=O)c1cc(-c2cccnc2)nc2ccccc12 | 2 | ? | -2% | -19% | -8
COc1ccccc1NC(=S)NC(C)=O | 0 | 11µM* | 12% | -6% | -1
C=CCNc1nc(N)c(C(=C(C#N)C#N)c2ccc(Br)cc2)s1 | 1 | ? | 18µM* | ? | 0
COc1ccc(NC(=O)c2c(NC(=O)CNCc3ccco3)sc3c2CCC3)c(OC)c1 | -1 | 1.1µM* | ? | 2.5µM* | 11
CC(C)(C)NC(=S)Nc1cccc(C(F)(F)F)c1 | 5 | 31% | 12µM* | ? | 12
COc1ccc(S(=O)(=O)N2CCCCCC2)cc1C(=O)N1CCN(c2ccccc2C)CC1 | . | . | ? | . | 11
O=c1[nH]c2cc3c(cc2cc1CN(Cc1ccco1)C(=S)NCC1CCCO1)OCCO3 (stereo not drawn) | -3 | 10% | 1% | -8% | -29
CCCCC(=O)O[C@]1(C(=O)CO)[C@H](C)C[C@H]2[C@@H]3CCC4=CC(=O)C=C[C@]4(C)[C@@]3(F)[C@@H](O)C[C@@]21C | -1 | 7.9µM* | . | ? | .
O=C(N/N=C/c1ccccn1)c1ccccc1 | 7 | 16% | ? | -12% | -2
CCCCCn1nc(C(=O)N(CC)c2c(N)n(CCCC)c(=O)[nH]c2=O)c2ccccc2c1=O | . | . | 10% | . | -10
Fc1ccccc1NC(=S)NCCc1ccccc1 | 0 | 6.3µM* | ? | ? | -6
COc1cc(C(=O)NNC(=O)c2cc(S(=O)(=O)N(C)C)ccc2N2CCCC2)cc(OC)c1OC | . | . | ? | . | 4

Screening data deposited in PubChem by National Center for Advancing Translational Sciences (NCATS).
